The text below walks through data of PubChem BioAssay.

Molecules are shown by their SMILES. Active and inactive are the calls of the source.

Assay [1] relates to Human papillomavirus type 1a protein E7 (residues 44-93). The experiment in a line: small molecules binding HPV E7 44-93 – biochemical, small-molecule microarray, residues 44-93, 635 nm fluorescence, primary screen (AID 1108).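 Further: E7 fragment applied at 1 µg/mL in TBST for 1 h at 4 C; score combines spot fluorescence with its signal to noise ratio.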 The note with it: fluorescence 635 nm, higher = more signal.
Assay [2] is described as follows: hepatitis C replication reporter changes, two-sided – Huh7 cells, luciferase reporter, HCV replication inhibitor project, primary screen (AID 1109).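 Further: huh7 hepatoma cells harbouring a luciferase neomycin HCV replicon reporter; luciferase luminescence as measure of HCV replicon replication; test concentration not given here.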 The note with it: Huh7 HCV replicon luciferase reporter, 48 h; higher = more signal. A general note: Reporter assays use an easily measured gene product as a stand-in for the process of interest.
For assay [3], the target named is Left-right determination factor 2 (Homo sapiens) (UniProt O00292). The experiment in a line: small molecules binding LEFTY2 protein – biochemical, small-molecule microarray, 635 nm fluorescence scan, primary screen (AID 1110). Particulars: higher = more signal.
Assay [4] deals with Calmodulin-1 (Homo sapiens) (UniProt P0DP23). The experiment in a line: small molecules binding calmodulin-1 with EGTA – biochemical, small-molecule microarray, Cy5-labelled CALM1, profiling panel (AID 1111).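 Further: labelled calmodulin applied in Tris saline Tween buffer holding calcium plus EGTA and DTT.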 The note with it: Cy5-CALM1 binding fluorescence, higher = more signal.
For assay [5] the target is unchanged. The experiment in a line: small molecules binding Ca-loaded calmodulin-1 – biochemical, small-molecule microarray, Cy5-labelled CALM1, plus calcium, artefact control for SMM control-protein annotation, profiling panel (AID 1112).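 Further: score merges spot fluorescence with signal to noise from triplicate slides.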 Particulars: Cy5-CALM1 binding fluorescence, higher = more signal.
Assay [6] is described as follows: probe aWnt5a binding to arrayed compounds – biochemical, biotinylated probe, 635/667 nm fluorescence, primary screen (AID 1113).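 Further: score merges 667 nm fluorescence intensity with signal-to-noise per printed feature.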 Particulars: small-molecule microarray, higher = more signal.
Assay [7] in a line: probe aShh binding to arrayed compounds – biochemical, biotinylated probe, 635/667 nm fluorescence, primary screen (AID 1114).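 Further: probe is biotin-labelled aShh protein from a stem cell growth factor screen; measures binding of labelled protein to compounds printed on the slide; score merges feature fluorescence at 667 nm with signal-to-noise.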 The note with it: small-molecule microarray, higher = more signal.
Assay [8] in a line: probe aNog binding to arrayed compounds – biochemical, biotinylated probe, 635/667 nm fluorescence, primary screen (AID 1115).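 Further: probe is biotinylated aNog protein used at 0.15 µg/mL for 1 h at 4 C; z-score combines 667 nm fluorescence of each spot with its signal to noise.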 The note with it: small-molecule microarray, higher = more signal.
The target of assay [9] is Torsin-1A-interacting protein 1 (Homo sapiens) (UniProt Q5JTV8). The experiment in a line: compound microarray binding of lysate hLAP1 – cell lysate, small-molecule microarray, COS7 lysate, 635/667 nm fluorescence, primary screen (AID 1116). Particulars: 635 nm fluorescence, higher = more signal.
The target in assay [10] is Alpha-bungarotoxin (Bungarus multicinctus) (UniProt P60615). The experiment in a line: compounds binding labelled alpha-BTX control protein – biochemical, small-molecule microarray, Alexa647 label, 635/667 nm fluorescence, artefact control for SMM control protein annotation, profiling panel (AID 1117). The note with it: alpha-BTX-A647 binding fluorescence, higher = more signal.

A further assay deals with Albumin (Bos taurus) (UniProt P02769). The experiment in a line: compounds binding labelled BSA control protein – biochemical, small-molecule microarray, Alexa647 label, 635/667 nm fluorescence, artefact control for SMM control protein annotation, profiling panel (AID 1118).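 Further: score merges 667 nm emission intensity and signal-to-noise per printed compound spot.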 The note with it: BSA-A647 binding, fluorescence 635 nm, higher = more signal.
Assay [11] in a line: probe aXIP binding to arrayed compounds – biochemical, NeuroSMM set, 635/667 nm fluorescence, primary screen (AID 1119).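 Further: probe is the protein aXip251-270 applied at 1 µg/mL to compound-printed slides; binding of probe to printed compounds measured as 667 nm fluorescence plus signal to noise.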 The note with it: small-molecule microarray, higher = more signal, called active from +8 up or from −8 down.
Assay [12] in a line: probe aNOTCH3 binding on compound microarray – biochemical, small-molecule microarray, 635/667 nm fluorescence, primary screen (AID 1120).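 Further: probe is a biotin-tagged antibody raised against NOTCH3 rather than NOTCH3 protein; score merges spot fluorescence near 667 nm with spot signal to noise.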 Particulars: higher = more signal.
A short description of assay [13]: probe aNOTCH2 binding on compound microarray – biochemical, small-molecule microarray, 635/667 nm fluorescence, primary screen (AID 1121).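 Further: score merges feature fluorescence read at 667 nm with its signal to noise.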 Particulars: higher = more signal.
In assay [14] the target is Carbonic anhydrase 2 (Homo sapiens) (UniProt P00918). The experiment in a line: compounds binding carbonic anhydrase 2 – biochemical, small-molecule microarray, Alexa647-labelled CAII, profiling panel (AID 1122). Particulars: CAII-A647 binding fluorescence, higher = more signal.
The nature of assay [15]: COS7 lysate on small-molecule microarray, probe aHis, 635 nm (AID 1123).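 Further: z-score combines 667nm fluorescence intensity with signal-to-noise per printed compound spot.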 The note with it: COS7 cell lysate, fluorescence, higher = more signal.
Assay [16] is described as follows: probe aLAP1 signal on lysate-treated microarray – cell lysate, small-molecule microarray, COS7 lysate, primary screen (AID 1124).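 Further: lysate comes from COS7 cells expressing LAP1 and is applied at 0.3 µg/mL; score merges spot fluorescence near 667 nm with signal-to-noise over triplicate slides.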 Particulars: probe aLAP1, fluorescence, higher = more signal.
A further assay relates to Sam68 (KHDRBS1). The experiment in a line: compounds binding KHDRBS1 protein – biochemical, small-molecule microarray, 635 nm fluorescence, primary screen (AID 1125).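 Further: score merges 667 nm channel intensity with signal to noise over triplicate slides.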 The note with it: higher = more signal.
Assay [17] concerns Chordin-like protein 2 (CHRDL2). The experiment in a line: compounds binding chordin-like 2 – biochemical, small-molecule microarray, 635 nm fluorescence, primary screen (AID 1126).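 Further: printed compound slides probed with Chrdl2 protein at 4 µg/mL for 1 h at 4 C; score merges 667 nm emission intensity with signal to noise over three replicate slides.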 Particulars: fluorescence 635 nm, higher = more signal.
The target in assay [18] is Concanavalin-A (Canavalia ensiformis) (UniProt P02866). The experiment in a line: compounds binding concanavalin A lectin – biochemical, small-molecule microarray, Alexa647 label, 635 nm, artefact control for SMM control protein annotation, primary screen (AID 1127).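 Further: z combines 667 nm emission intensity with signal-to-noise across three replicate slides.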 The note with it: ConA-A647 binding fluorescence, higher = more signal.
Concanavalin-A (Canavalia ensiformis), sequence (P02866 whole entry, looked up): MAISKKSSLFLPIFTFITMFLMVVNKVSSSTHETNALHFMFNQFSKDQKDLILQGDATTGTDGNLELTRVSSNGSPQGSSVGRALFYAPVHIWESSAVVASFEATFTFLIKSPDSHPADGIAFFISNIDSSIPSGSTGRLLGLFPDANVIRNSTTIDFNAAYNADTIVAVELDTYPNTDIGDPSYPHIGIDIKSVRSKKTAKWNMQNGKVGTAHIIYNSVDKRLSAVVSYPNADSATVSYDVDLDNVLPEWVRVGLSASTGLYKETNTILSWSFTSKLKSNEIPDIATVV

Torsin-1A-interacting protein 1 (Homo sapiens), sequence (Q5JTV8 whole entry, looked up): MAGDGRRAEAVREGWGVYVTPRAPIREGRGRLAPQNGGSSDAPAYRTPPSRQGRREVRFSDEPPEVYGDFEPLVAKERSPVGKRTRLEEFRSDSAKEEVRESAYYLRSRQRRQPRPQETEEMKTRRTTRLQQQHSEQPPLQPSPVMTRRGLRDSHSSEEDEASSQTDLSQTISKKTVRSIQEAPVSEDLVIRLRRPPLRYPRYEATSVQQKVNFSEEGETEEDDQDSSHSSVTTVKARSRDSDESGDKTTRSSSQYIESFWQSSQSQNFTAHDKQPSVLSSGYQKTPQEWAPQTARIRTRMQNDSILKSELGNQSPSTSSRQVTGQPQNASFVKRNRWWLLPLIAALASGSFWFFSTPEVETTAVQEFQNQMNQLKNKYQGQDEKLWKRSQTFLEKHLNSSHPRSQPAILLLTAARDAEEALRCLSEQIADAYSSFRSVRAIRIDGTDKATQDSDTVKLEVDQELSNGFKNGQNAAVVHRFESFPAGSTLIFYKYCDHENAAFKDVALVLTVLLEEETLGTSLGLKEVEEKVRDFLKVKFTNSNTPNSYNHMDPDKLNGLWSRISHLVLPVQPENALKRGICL
Alpha-bungarotoxin (Bungarus multicinctus), sequence (P60615 whole entry, looked up): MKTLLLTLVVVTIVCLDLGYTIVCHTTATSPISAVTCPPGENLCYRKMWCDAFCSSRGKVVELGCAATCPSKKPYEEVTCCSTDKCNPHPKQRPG
Albumin (Bos taurus), sequence (P02769 whole entry, looked up): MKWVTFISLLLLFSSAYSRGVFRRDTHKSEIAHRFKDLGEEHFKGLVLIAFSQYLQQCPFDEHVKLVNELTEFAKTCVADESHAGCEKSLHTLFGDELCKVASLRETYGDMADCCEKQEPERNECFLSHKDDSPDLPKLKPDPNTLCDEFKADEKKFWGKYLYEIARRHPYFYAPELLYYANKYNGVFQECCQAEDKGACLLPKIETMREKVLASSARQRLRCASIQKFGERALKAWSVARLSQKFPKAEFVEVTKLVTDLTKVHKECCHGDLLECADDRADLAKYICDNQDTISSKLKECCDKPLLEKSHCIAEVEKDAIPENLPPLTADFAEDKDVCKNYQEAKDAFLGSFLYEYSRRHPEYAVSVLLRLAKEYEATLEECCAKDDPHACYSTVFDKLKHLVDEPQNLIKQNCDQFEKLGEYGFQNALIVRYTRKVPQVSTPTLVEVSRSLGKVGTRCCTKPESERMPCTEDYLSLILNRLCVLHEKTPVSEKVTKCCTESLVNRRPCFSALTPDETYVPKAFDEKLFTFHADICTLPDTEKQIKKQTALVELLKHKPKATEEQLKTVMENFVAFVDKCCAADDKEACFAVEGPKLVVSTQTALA
Left-right determination factor 2 (Homo sapiens), sequence (O00292 whole entry, looked up): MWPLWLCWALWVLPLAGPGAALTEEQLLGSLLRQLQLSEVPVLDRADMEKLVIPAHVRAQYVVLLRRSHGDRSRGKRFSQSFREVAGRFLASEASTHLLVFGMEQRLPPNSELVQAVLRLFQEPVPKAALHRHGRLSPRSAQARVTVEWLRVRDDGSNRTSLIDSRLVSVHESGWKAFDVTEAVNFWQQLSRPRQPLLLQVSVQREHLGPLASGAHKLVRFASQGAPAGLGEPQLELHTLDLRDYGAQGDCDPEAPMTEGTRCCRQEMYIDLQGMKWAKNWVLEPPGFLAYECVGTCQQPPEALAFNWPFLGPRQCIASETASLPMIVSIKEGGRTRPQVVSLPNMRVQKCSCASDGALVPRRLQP

As to `O=C1OCCC/C=C\[C@H]2OC34C=CCN(c5ccc6ccccc6c5)C(=O)[C@H]3N(CCCCCCO)C(=O)[C@@H]4C12` (stereo not given in full), the composite z-score in [1] is -1.45; in assay [3] it was -0.955; in assay [4] it was -0.761; in [5], -0.384; in assay [6], -0.176; in [7], -0.179. Moreover, the composite z-score in assay [8] is -0.388; in [9] it was 2.93; in [10], -0.182; with Albumin (Bos taurus), 0.0499; in assay [12] it was -0.256; in assay [13] it was -0.163. Besides, the composite z-score was 0.946 in assay [14]; -0.0749 in assay [15]; 0.978 in assay [16]; -0.468 in the assay on Sam68 (KHDRBS1); -1.65 in [17]; -0.83 in [18]. In assay [2], this compound gave a z-score of -0.625. Further, the composite Z-score in assay [11] was 0.611 (inactive).

Turning to `COC(=O)c1c(CC[C@@H](CO)NC(=O)N[C@H](Cn2cc(Cc3ccccc3)nn2)C(C)C)oc(C(C)=O)c1C(=O)OC`, the composite z-score in [1] was 0.712; in [3], 0.637; in assay [4] it was -0.279; in [5], -0.573; in [6], -0.18; in [7], 0.288. For the same compound, the composite z-score is -0.143 in assay [8]; 0.223 in [9]; 0.882 in assay [10]; 0.0007 with Albumin (Bos taurus); -0.0159 in assay [12]; -0.202 in assay [13]. Also, the composite z-score was 0.43 in [14]; 0.889 in assay [15]; 0.0096 in [16]; 0.709 in the assay on Sam68 (KHDRBS1); 0.0618 in assay [17]; 0.321 in assay [18]. Besides, the z-score in assay [2] was -0.0084. For the same compound, the composite Z-score in assay [11] is 0.255 (inactive).

Consider `COC(=O)[C@@]1(Cc2ccc(OC)cc2)[C@H]2c3cc(C(=O)N4CCCC4)n(Cc4ccsc4Br)c3C[C@H]2CN1C(=O)c1ccccc1`, for which the composite z-score is 1.27 in assay [1]; -0.857 in assay [3]; 1.1 in assay [4]; 0.696 in assay [5]; -0.0944 in assay [6]; -0.237 in assay [7]. In addition, the composite z-score in [8] is 1.48; in assay [9] it was 0.254; in assay [10] it was 0.218; in the assay with Albumin (Bos taurus), 0.885; in [12], 0.527; in [13], -0.0677. The composite z-score in [14] is 0.877; in assay [15] it was 2.83; in assay [16], 0.0786; with Sam68 (KHDRBS1) it was 0.374; in assay [17], -0.91; in [18], 0.496. This compound showed a z-score in [2] of -3.66. For the same compound, in assay [11], the composite Z-score was 0.387 (inactive).

For the compound `COC(=O)[C@@]1(Cc2ccc(F)cc2)[C@@H]2[C@@H](CC(=O)[C@H]2CC(=O)C(=O)N(C)C)CN1C(=O)c1ccccc1`, the composite z-score in [1] is 1.44; in assay [3], -0.211; in assay [4], 1.29; in assay [5] it was 0.352; in assay [6], 0.24; in assay [7], 0.522. The composite z-score in assay [8] was 1.41; in assay [9], 1.08; in assay [10], 1.15; with Albumin (Bos taurus), 0.998; in assay [12], 0.245; in assay [13], -0.041. Besides, the composite z-score in assay [14] is 0.73; in assay [15] it was 2.84; in assay [16], -0.171; in the assay on Sam68 (KHDRBS1), 1.34; in assay [17], -0.633; in [18], 1.1. Besides, in [2], the z-score is -2.53. Further, the composite Z-score in [11] is 0.742 (inactive).

For the compound `COc1ccc(C(=O)O[C@H]2CC[C@]3(C)C4=C(CCC3C2(C)C)[C@]2(C)CC[C@H]([C@H](C)CCCC(C)C)[C@@]2(C)CC4)cc1` (stereo not given in full), the composite z-score in [1] was -0.0389; in assay [3], 0.567; in assay [4], -0.459; in [5] it was -0.83; in [6], -0.0792; in assay [7], -0.0553. Further, the composite z-score is -0.0242 in assay [8]; 0.0921 in [9]; -0.086 in assay [10]; 0.12 in the assay with Albumin (Bos taurus); 0.236 in [12]; -0.149 in assay [13]. The composite z-score is -0.008 in assay [14]; 0.688 in assay [15]; 0.064 in [16]; 0.154 in the assay with Sam68 (KHDRBS1); 0.575 in assay [17]; 0.447 in assay [18]. Besides, in assay [2], the z-score was 0.606. Also, the composite Z-score in [11] was -0.482 (inactive).
